The list is not random: actives were taken first. Their share in the collection is about 3.6%.
mHTT CaM bind: mutant huntingtin-calmodulin interaction inhibitors – biochemical, AlphaScreen, primary screen. actives 3.6% (n = 190,000). AID 1671202, 2021. AlphaScreen His-mHTT/GST-CaM binding, luminescence. P42858. inhibition, % at 15 µM
Pf apPOL inh: Pf-apPOL inhibitors, biochemical, fluorescence | Plasmodium falciparum apicoplast DNA polymerase (apPOL) | Recombinant Pf-apPOL, molecular beacon fluorescence, 1.5 h | inhibition, % at 10 µM | actives 0.25% (n = 210,000)
Numbers stand for hits; . = inactive; / = no result given; ! = a repeat was not active. Rule as the data show it: active = inhibition above about 50%; inactive = the rest.

SMILES	mHTT CaM bind	Pf apPOL inh
COc1cccc(C=C2Oc3c(ccc4c3CN(c3ccc5c(c3)OCCO5)CO4)C2=O)c1OC	77	.
Cc1ccc(-c2c([C@H]3[C@@H]4C=CCC[C@@]4(C)C(=O)N3Cc3ccccc3)ccc3ccccc23)cc1	.	.
COc1ccc(N2CCC(CNS(=O)(=O)c3cccc(C(F)(F)F)c3)C2)cc1 (configuration not stated)	73	.
N#CC1=C(N)C2=CCCCC2C(c2cccnc2)C1(C#N)C#N (configuration not stated)	.	.
Clc1ccc(C2=CC(c3ccccc3)n3nnnc3N2)cc1 (configuration not stated)	.	.
[O-][N+](=Nc1ccc(Cl)cc1)c1ccc(Cl)cc1	.	/
Cc1ccc(NCCNS(=O)(=O)c2ccc(-c3csc(C)n3)s2)nn1	99	.
CCC(C)NC(=O)CSc1nc2n[nH]c(C)c2c(=N)n1-c1ccc(Br)cc1 (configuration not stated)	75	.
CC(=O)c1cccc(NC(=O)N2CCCC3(C2)Nc2ccccc2NC3=NC(C)(C)C)c1 (configuration not stated)	.	.
CCN(CC)c1ccc(NC2=C(n3nnc4ccccc43)C(=O)c3ccccc3C2=O)cc1	70	.
COc1ccc(/C=C(\C#N)c2[nH]nc(N)c2C#N)cc1Br	69	.
Cc1cc2c(cc(C(=O)N3CCOCC3)n2CC2CCC2)s1	.	.
Cc1ccc(-c2nc3ncccn3c2Nc2c(C)cccc2C)o1	.	.
Oc1ccc2ccccc2c1C1Nc2cccc3cccc(c23)N1	88.9	/
Cc1scc2nc(C(=O)Nc3ccccc3)nc(N3CCCC3)c12	.	.
COc1ccc(OC)c2sc(NC(=O)C3CCCCN3S(C)(=O)=O)nc12 (configuration not stated)	.	.
Cc1ccc(NC2=C(n3nnc4ccccc43)C(=O)c3ccccc3C2=O)cc1	52	.
CCOC(=O)C(=O)NC1CCc2[nH]c3ccc(C)cc3c2C1 (configuration not stated)	.	.
O=C(COc1ccc2c(c1)OCO2)NCCOc1ccc(-c2ccccn2)nn1	100	.
O=C(Nc1ccc2c(c1)OCCO2)N1CC2CC(NS(=O)(=O)c3ccccc3)C1C2 (configuration not stated)	.	.
CCc1ccc(C(C)NC(=O)c2ccccn2)cc1 (configuration not stated)	.	.
Cn1cccc1C(=O)N1CCC(CCOc2ccccc2)CC1	58	.
CC(=O)C1=C(C)NC(SCC(=O)c2ccc(C)cc2)=C(C#N)C1c1ccco1 (configuration not stated)	.	.
COc1ccc(-c2csc(Nc3ccc(S(N)(=O)=O)cc3)n2)cc1OC	50	.
Cc1cccc(CNC(=O)C(=O)NCc2ccoc2)c1	.	.
SMILES	mHTT CaM bind	Pf apPOL inh
COc1ccc(NCc2ccccn2)cc1	/	.
CCn1cc2c(c1-c1ccccc1)c(=O)n(C)c(=O)n2C	.	.
COc1cc(NC(=O)CN2C(=O)C(c3ccc(C(C)(C)C)cc3)=NC2(C)C)cc(OC)c1	.	.
COc1ccc(-c2ccc(N(C)C)cc2)cc1[C@H]1[C@@H]2C=CCC[C@@]2(C)C(=O)N1Cc1ccccc1	73.3	.
CCN1CCN(c2ncc3c(n2)CCN(Cc2cccc(F)c2F)C3)CC1	.	.
COc1ccc(CNC(=O)NCC2(CO)CC2)cc1OC	.	.
COc1ccc(CN2CCc3nc(Nc4ccc(F)cc4F)ncc3C2)c(OC)c1OC	53.4	.
COc1ccc(Nc2ncc3c(n2)CCN(Cc2ccc4c(c2)OCCO4)C3)cc1	60.5	.
COc1ccc(C=C2Oc3c(ccc4c3CN(Cc3ccncc3)CO4)C2=O)cc1	58	.
CC1(C(=O)NCc2ccccc2)CCCN(C(=O)Nc2cccc(Cl)c2)C1 (configuration not stated)	.	.
NC(=O)c1c(Nc2ccccc2Cl)sc(C(=O)c2ccccc2)c1N	86	.
O=[N+]([O-])c1ccc(-c2csc(Nc3ccc4c(c3)OCO4)n2)cc1	55	.
Nc1ccc(Oc2ccc3c(c2)C(=O)N(Cc2ccco2)C3=O)cc1	.	.
COc1ccccc1OCCn1cc(/C=C(\C#N)C(=O)Nc2ccccc2)c2ccccc21	.	.
Cc1cc(C)cc(S(=O)(=O)N2CCC(n3cnc4cc(F)ccc4c3=O)CC2)c1	.	.
COc1ccc(C(=O)Nc2cccc(Cl)c2Cl)cc1[N+](=O)[O-]	.	.
Cc1ccc(C2=N/C(=C\c3c(F)cccc3Cl)C(=O)O2)cc1	.	.
CCOC(=O)C(C#N)=CNc1ncc(C(F)(F)F)cc1Cl	/	.
O=C(NCc1ccccn1)C(=O)NCC1OCCN1C(=O)c1ccc2c(c1)OCO2 (configuration not stated)	.	.
CCOCCCNC(=O)CN1C(=O)/C(=C/c2ccc(C(F)(F)F)cc2)Sc2ccccc21	.	.
O=C(Cc1c(F)cccc1Cl)Nc1nnc(C2CC(=O)N(c3ccccc3)C2)o1 (configuration not stated)	64.4	.
COc1ccc2c(C)nc(Nc3nc4ccccc4c(=O)[nH]3)nc2c1	.	.
CCN1CCN(c2ncc3c(n2)CCN(Cc2cccc(Cl)c2)C3)CC1	78	.
O=C(c1ccccc1)N1CCC(CCNS(=O)(=O)c2ccc(F)c(Cl)c2)CC1	.	.
COc1ccc(C2CCCN2C(=O)c2cc(-c3ccccc3F)no2)cc1 (configuration not stated)	.	.
SMILES	mHTT CaM bind	Pf apPOL inh
COc1ccc(N=c2scc(-c3ccc(I)cc3)n2CCO)cc1	66	.
Cn1cccc1CN1CCCC(C(N)=O)C1 (configuration not stated)	.	.
Cc1ccc(S(=O)(=O)Nc2cccc3ccc(C)nc23)cc1	.	.
O=C(Nc1ccc(OC(F)(F)F)cc1)c1ccco1	.	.
O=C(NCc1ccc(Cl)cc1)c1ccc(N2CCNC(c3ccccc3)C2)nc1 (configuration not stated)	.	.
Cn1nc(COCc2ccccc2)c2c1CCN(S(=O)(=O)c1ccccc1)C2	.	.
CC(C)(C)NC(=O)COc1ccc(Br)cc1C(=O)Nc1ccc(Cl)cc1	.	.
Cc1cccc(C(=O)N2CCc3c(c(-c4nc(-c5ccccc5F)no4)nn3C)C2)c1	.	.
COc1cccc(-c2nc(C3CCN(C(=O)c4nccc5ccccc45)CC3)no2)c1	98.1	.
O=C(Cn1ccc2ccc(N3CCCCC3)nc21)NC1CCCC1	.	.
CCOc1cc(Nc2ccc(NC(=O)c3ccco3)cc2)nc(C)n1	.	.
O=C(NC(Nc1ccc([N+](=O)[O-])cc1)C(Cl)(Cl)Cl)c1ccccc1 (configuration not stated)	.	.
Cn1c2ccc(Br)cc2c2nnc(SCC(=O)Nc3ccc(Cl)cc3)nc21	.	.
Nc1ccc(C23CC4CC(C2)CC(c2ccc(N)cc2)(C4)C3)cc1	83.7	.
Cc1ccc(-c2ccc(C)cc2[N+](=O)[O-])c([N+](=O)[O-])c1	/	.
O=C(Cc1nc(-c2ccccn2)n[nH]1)Nc1ccc(F)cc1F	97.3	.

Screening data deposited in PubChem BioAssay by University of Kansas High Throughput Screening Laboratory.
